High-throughput results: PubChem BioAssay, several laboratories
Compounds with a hit are over-represented: about 0.82% of the library has one in this group of screens.
Cardiac RTF inh = cardiac RTF calcium desensitization; AID 493244; P19429+P45379; 340,000 compounds, 0.12% hits; IANBD-labeled cardiac RTF, Ca2+ fluorescence; inhibition, % at 7.15 µM;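 active means inhibition above the mean inhibition of all tested compounds plus 3 SD, cut at about 17% in these data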;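 further: assay run at fixed EC70 calcium of 1.6 mM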
E coli Lon inh = E. coli protease La inhibition. AID 602123. inhibition, % at 7.94 µM. P0A9M0. 360,000 compounds, 0.42% hits. purified E. coli Lon protease, fluorescence polarization; in the data active means inhibition above about 13%, passing the limit was not always enough;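 further: 0% = enzyme with probe and DMSO and 100% = no enzyme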
RTF Ca sens act = increases calcium sensitivity of human cardiac regulated thin filaments; P19429+P45379; IANBD-labeled TnC RTF fluorescence at EC20 calcium; 0% EC20 calcium, 100% full calcium; activation, % at 7.2 µM; 340,000 compounds, 0.24% hits;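 active means activation above the mean over all tested compounds plus 3 SD, cut at about 30% in these data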;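 further: rise in fluorescence read as greater calcium sensitivity of cardiac thin filaments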
Keap1-Nrf2 PPI = disrupts human Keap1 binding to Nrf2 peptide. Q14145. Keap1 Kelch-Nrf2 peptide fluorescence polarization, 1536-well. inhibition, % at 9.4 µM. 340,000 compounds, 0.15% hits. AID 504523; in the data active means inhibition above about 12%;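 further: human Keap1 Kelch domain with fluorescein labeled Nrf2 9mer peptide probe; 0% = neutral control wells and 100% = peptide positive control; higher means more block of Keap1 binding to Nrf2 peptide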
Target sequence (Q14145 whole entry, looked up, the tested form may be a part): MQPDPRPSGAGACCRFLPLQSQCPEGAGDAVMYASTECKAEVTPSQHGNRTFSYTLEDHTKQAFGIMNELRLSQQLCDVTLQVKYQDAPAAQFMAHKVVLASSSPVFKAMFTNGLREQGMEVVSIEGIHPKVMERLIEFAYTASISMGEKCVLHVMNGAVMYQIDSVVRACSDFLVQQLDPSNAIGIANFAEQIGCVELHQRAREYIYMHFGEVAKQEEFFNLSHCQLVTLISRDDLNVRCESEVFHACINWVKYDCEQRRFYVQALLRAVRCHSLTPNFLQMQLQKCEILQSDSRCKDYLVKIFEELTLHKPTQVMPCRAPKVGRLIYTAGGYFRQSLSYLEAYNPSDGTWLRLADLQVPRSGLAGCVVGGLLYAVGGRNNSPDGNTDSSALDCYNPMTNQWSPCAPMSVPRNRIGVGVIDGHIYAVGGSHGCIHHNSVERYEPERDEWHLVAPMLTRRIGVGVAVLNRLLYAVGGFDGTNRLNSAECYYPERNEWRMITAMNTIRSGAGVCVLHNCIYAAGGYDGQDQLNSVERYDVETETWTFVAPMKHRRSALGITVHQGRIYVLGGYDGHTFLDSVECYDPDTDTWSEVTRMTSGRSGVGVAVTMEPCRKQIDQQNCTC
LANA DNA inh = inhibitors of KSHV LANA C-terminal domain DNA binding; inhibition, % at 9 µM; 340,000 compounds, 0.078% hits; MBP-C-LANA/FAM-LBS DNA binding, fluorescence polarization;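 active means highest replicate inhibition at or above 60% at 9 µM, even if other replicates fall short; inactive means all replicates below 60% inhibition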;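 further: 0% = neutral control wells and 100% = 4 µM acridine orange control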
Starred values were filed as active, the others as inactive; i = inactive; x = no result given; + = active, no number.

SMILES | Cardiac RTF inh | E coli Lon inh | RTF Ca sens act | Keap1-Nrf2 PPI | LANA DNA inh
CCc1ccc(N2CC(C(=O)N3CCN(S(=O)(=O)c4cccc(F)c4)CC3)CC2=O)cc1 (stereo not given) | x | -10 | x | x | x
O=c1[nH]c2ccccc2nc1/C=C(\O)c1cccs1 | -74 | -119 | 61* | -15 | -16
O=c1cc(-c2ccccc2)oc2cc(O)c(O)c(O)c12 | 2 | -1 | 2 | -1 | 4
COc1cc(C2Nc3ccccc3NC3=C2C(=O)CC(C)(C)C3)cc(OC)c1OC (stereo not given) | -17 | -8 | 0 | 4 | 4
COc1ccc(C(NC(=O)c2cccnc2)c2cc(Cl)c3cccnc3c2O)cc1OC (stereo not given) | -10 | 35* | -2 | -7 | 0
CN(C)S(=O)(=O)c1ccc2c(c1)/C(=C/c1cc3c([nH]1)CCCC3)C(=O)N2 | -59 | -240 | 61* | -11 | -3
Cc1ccc(S(=O)(=O)/N=C2/NC(=O)/C(=C/c3ccc(Br)o3)S2)cc1 | 11 | -43 | 6 | -3 | 1
C(=C\c1ccccc1)/CN1CCN(C(c2cccc3ccccc23)c2nnnn2C2CCCC2)CC1 (stereo not given) | x | -4 | x | x | x
COc1ccc(OC)c2cc3ccccc3cc12 | -19 | 43 | 9 | 25* | 39
CCOc1cc(N(CC)CC)ccc1/C=C(/C#N)c1nc2ccccc2[nH]1 | -173 | i | 106* | -3 | -1
Cc1cc2nc(/C(C#N)=C\c3ccc(-c4ccccc4C(=O)O)o3)[nH]c2cc1C | -43 | -149 | 52* | -13 | -12
COc1cccc(/C=C/C(=O)OCC(=O)N2c3ccccc3CC2C)c1OC (stereo not given) | -5 | -4 | -15 | 2 | -1
Cc1ccc2nc(/C(C#N)=C\c3ccc(N4CCOCC4)o3)[nH]c2c1 | -133 | i | 152* | -146 | -34
O=C(/C=C/[C@H]1O[C@@H](n2cnc3c(NC(=O)c4ccccc4)ncnc32)[C@H](O)[C@@H]1O)NCc1ccc2c(c1)OCO2 | x | 1 | x | x | x
CC(OC(=O)/C(C#N)=C/c1ccc(N(C)C)cc1)C(=O)N(C)c1ccccc1 (stereo not given) | -32 | -405 | 30* | 0 | 25
Cc1cc(Br)c2c(c1)C(O)(N1CCCCC1C)C(=O)N2 (stereo not given) | -3 | -10 | 30* | -5 | 0
C=C(CN(C)C)C(=O)c1ccc(OC2OC(COC(C)=O)C(OC(C)=O)C(OC(C)=O)C2OC(C)=O)cc1 (stereo not given) | -3 | -5 | -5 | -2 | -1
C=CCOc1ccc(C2C(C(=O)c3cccs3)=C(O)C(=O)N2c2nnc(C)s2)cc1 (stereo not given) | -43 | 13 | 44* | 0 | 51
COc1cccc(CN(C)C(=O)c2cccc(S(=O)(=O)Nc3cccc(C)c3)c2)c1OC | -4 | -12 | -3 | 0 | 1
CC(C)CSCC1OC(n2cnc3c(N)nccc32)C(O)C1O (stereo not given) | x | 3 | x | x | x
CCCCN(C)C1=CC2=CC(=C(C#N)C#N)CCC2CC1 (stereo not given) | i | i | + | -129 | -18
CC(C)NC(=O)OCc1c(COC(=O)NC(C)C)c([N+](=O)[O-])n2c1CCC2 | x | -11 | x | x | x
CCCCN(C)c1c(C)nc2ccc(C(=O)Nc3cc(-c4ccccc4)ccc3OC)cn12 | x | 11 | x | x | x
CCOC(=O)c1c(C)[nH]c(C(=O)COC(=O)c2ccncc2)c1C | -10 | -13 | -4 | 2 | 0
O=C1/C(=C/C=C/c2ccccc2)Oc2c1ccc(O)c2CN1CCN(CCO)CC1 | -56 | -91 | 43* | -33 | 4
SMILES | Cardiac RTF inh | E coli Lon inh | RTF Ca sens act | Keap1-Nrf2 PPI | LANA DNA inh
O=c1oc2c3c4c(cc2c(C(F)(F)F)c1CCN1CCOCC1)CCCN4CCC3 | -68 | -12 | 70* | 0 | 6
COc1ccc([C@H]2CN(c3ccc(OC)cc3)C(=O)[C@@H]2CC(=O)Nc2ccccc2)cc1 | x | -4 | x | x | x
Cc1cc(N2CCN(C(c3ccnc4ccccc34)c3nnnn3-c3c(C)cccc3C)CC2)c2ccccc2n1 (stereo not given) | x | -5 | x | x | x
CN=c1scc(C)n1/N=C/c1ccc(O)c(O)c1O | -6 | 12 | -1 | -10 | -2
O=C1CCCC2=C1C(c1cccs1)Nc1ccc3ncccc3c12 (stereo not given) | -3 | -12 | -1 | -1 | 0
COc1ccccc1N(CC(=O)NCc1ccccn1)S(C)(=O)=O | 2 | -8 | -5 | 0 | -1
Cc1cc(Br)cn2c(Cc3cccc(F)c3)c(-c3ccccc3)nc12 | x | -9 | x | x | x
CC(=O)Oc1ccccc1Cn1c(C)c(C(=O)NCCC#N)sc1=O | x | 2 | x | x | x
COc1ccc2[nH]c3c(c2c1)CCNC3c1ccc([N+](=O)[O-])o1 (stereo not given) | -32 | 11 | 33* | 6 | 22
CC(=O)N1CCN(c2ccc(NC(=O)c3ccccc3Cl)cc2)CC1 | 1 | -11 | -4 | 0 | 0
CCOC(=O)CNC(=O)c1c(C)nn(C)c1Cl | 5 | -1 | 0 | -2 | -1
CCN(CC)c1ccc2c(-c3ccc(S(=O)(=O)O)cc3S(=O)(=O)[O-])c3ccc(=[N+](CC)CC)cc-3oc2c1 | -336 | + | 248* | 82* | 121*
CN(C)c1ccc(/C=C/c2nc3ccccc3c(=O)n2CCO)cc1 | -135 | -415 | 38* | -57 | 12
NC(=O)C1CCN(c2nc(-c3cccnc3)cs2)CC1 | -9 | -6 | 1 | 13* | 18
CCN(CC)c1ccc(/C=C2\C(=N)N3N=C(CC(=O)N4CCOCC4)SC3=NC2=O)cc1 | -25 | i | 38* | -40 | 9
CCCCn1nnnc1C(c1cc2ccccc2o1)N1CCN(CC(=O)N2CCCC2)CC1 (stereo not given) | x | -1 | x | x | x
COc1cccc(C(NC(C)=O)c2nc(-c3cccc(C#N)c3)cs2)c1 (stereo not given) | x | -12 | x | x | x
O=C1NC(=S)S/C1=C\c1ccc(SCc2ccco2)o1 | 50* | 7 | -30 | 21* | 99*
CSC1=NSC2=NC(=O)/C(=C/c3coc4ccccc4c3=O)C(=N)N12 | -253 | -372 | 287* | -86 | 23
CCNC(=S)N/N=C/c1sc(N2CCCCC2)nc1-c1cccs1 | -19 | -24 | 33* | -2 | 7
CCCCn1nnnc1C(c1ccccc1)N1CCN(c2ccc(C)cc2)CC1 (stereo not given) | x | -9 | x | x | x
Cc1cc(=O)n(CC(=O)NC2CC2)c2c1c(C)nn2-c1ccccc1 | -12 | -12 | -2 | -3 | -1
O=C(c1cc(Cl)cc(Cl)c1)N1CCC2CC1c1cc(N3CCCCC3)ccc12 (stereo not given) | x | -3 | x | x | x
CCN1/C(=C/c2ccc3cc(C)cc(C)c3[n+]2CC)Sc2cc(C)ccc21 | -139 | -170 | 66* | -24 | -55
COCCCNc1c2c3c(cccc3[nH]c1=O)C(=O)c1ccccc1-2 | i | -38 | + | 167* | 184*
CN(C)c1ccc(/C=C2\SC(N3CCCCC3)=NC2=O)cc1 | -75 | -329 | 40* | -5 | 1
O=C1OCCC1=CN1CCCCC1 | x | -4 | x | x | x
O=C(O)C(c1ccccc1)N1C(=O)/C(=C\c2ccc(-c3ccc(Br)cc3)o2)SC1=S (stereo not given) | -65 | -97 | 63* | -52 | 5
